IL2 activator – IL-2 activation. IL-2 activation reporter assay, cell-based qHTS; stimulated with anti-CD3/CD4/CD28 beads; in transgenic mouse T cells. activation, % (series mostly up to about 46 µM). actives 0.065% (n = 360,000); in the data active = activation above about 50%; inconclusive = mostly about 30% to 49%; also: 0% is about no effect
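Unstimulated transgenic mouse T cells, 750 per well, received compound and, after 60 minutes, anti-CD3/anti-CD4 bead plus anti-CD28 stimulation. EGFP and DsRed were quantified after 18 hours.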
TCR activator – T cell receptor activation | primary human leukocytes, anti-CD3, IL-2 HTRF, 48 h | Potency, µM (highest dose often 9.22 µM), without a hit: at the highest dose activation of IL-2 secretion, hits mostly activators | 330,000 tested, under 10 active | AID 504894; also: % of control where 0% means no effect
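IL-2 produced over 48 hr by a-CD3 bead-stimulated primary human leukocytes exposed to compounds was detected with a homogeneous time-resolved FRET immunoassay, 665nm acceptor signal after 320nm excitation.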
PKM2 activator – PKM2 (human) enzyme activation; purified PKM2, Kinase-Glo ATP luminescence, activation; response scale: 0% is enzyme alone, no compound; Potency, µM (series often up to 57.5 µM), for the others: top-dose activation, most hits filed as activators; P14618; actives 0.34% (n = 260,000); AID 1631; also: potency is read from the fitted curve at half-maximal effect; % is scaled to controls: 0 for no effect and ±100 for the full control effect; nearly all actives have a fitted effect of over 55% in size
Target sequence (P14618 whole entry, looked up): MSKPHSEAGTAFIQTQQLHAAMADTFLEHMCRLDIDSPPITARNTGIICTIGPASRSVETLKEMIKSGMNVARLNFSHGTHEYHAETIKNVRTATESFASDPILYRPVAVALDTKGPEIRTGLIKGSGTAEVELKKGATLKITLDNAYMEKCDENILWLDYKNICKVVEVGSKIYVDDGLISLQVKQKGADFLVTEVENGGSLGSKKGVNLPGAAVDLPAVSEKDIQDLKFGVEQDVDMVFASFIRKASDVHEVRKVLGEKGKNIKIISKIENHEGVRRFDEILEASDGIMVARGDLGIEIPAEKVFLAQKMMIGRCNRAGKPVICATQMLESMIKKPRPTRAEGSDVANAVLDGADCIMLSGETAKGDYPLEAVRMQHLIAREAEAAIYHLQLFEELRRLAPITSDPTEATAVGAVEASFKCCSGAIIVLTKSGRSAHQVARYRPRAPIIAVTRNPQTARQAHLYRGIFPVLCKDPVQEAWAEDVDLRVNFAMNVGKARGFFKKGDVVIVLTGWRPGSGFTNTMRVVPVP
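Kinase-Glo luminescence reports ATP generated from ADP (0.1 mM) and PEP (0.5 mM) by purified hPK-M2 after 1 h at room temperature, pH 7.2 imidazole buffer; intermediate enzyme activity allows detecting inhibitors and activators.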
A-T KAP1 phos – candidate therapy for ataxia-telangiectasia; F2112 A-T fibroblasts, KAP-1 phosphorylation AlphaLISA; neocarzinostatin DNA damage 30 min before lysis; Potency, µM (doses to about 57.5 µM), for inactives: at the top dose activation, actives largely listed as activators; actives 0.19% (n = 320,000); AID 485349; also: potency is read from the fitted curve at half-maximal effect; % of control where 0% means no effect; nearly all actives have a fitted effect of over 45% in size
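ATM-like activity read as KAP-1 phosphorylation via AlphaLISA donor/acceptor antibody pairs after lysis and 6 hr at 25C. Cells were ATM-null patient fibroblasts (F2112, hTERT), dosed 60 min, then exposed to the DSB inducer NCS for 30 min.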
Tb PFK inh-1 – blocks T. brucei phosphofructokinase; T. brucei PFK, ADP-Glo luminescence; Potency, µM (top dose mostly 57.5 µM), without a hit: top-dose activity, negative = inhibition, actives largely listed as inhibitors; actives 0.17% (n = 330,000); O15648;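 also: potency is read from the fitted curve at half-maximal effect; 0% = uninhibited 1x PFK enzyme wells and -100% = no-enzyme wells; nearly all actives have a fitted effect of over 60% in size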
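ADP-Glo luminescence quantified ADP after 45 min at room temperature, with 1.25 nM T. brucei PFK, 0.1 mM ATP and 0.5 mM fructose-6-phosphate in pH 8.0 TEA buffer. qHTS titrations up to 57 µM; curves classified by quality.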
a7 integrin act – activates integrin-mediated alleviation for muscular dystrophy. Potency, µM (series often up to 38.3 µM), inactives show at the highest dose activation, hits mostly activators. alpha7betagal myoblasts, beta-gal FDG fluorescence, 48 h. actives 0.064% (n = 350,000);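 also: potency is read from the fitted curve at half-maximal effect; 100% = response of the positive control SU9516; nearly all actives have a fitted effect of over 60% in size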
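Alpha7betagal+/- myoblasts (passage 13) were plated 16-24 hr, then exposed to compounds (1:260 dilution of DMSO stock) for 48 hours at 37C. After MPER lysis, β-galactosidase reporter activity was read as FDG fluorescence (ex 480/em 540) after 30 minutes.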
Tb PFK KinaseGlo – orthogonal confirmation of T. brucei phosphofructokinase inhibitors | Potency, µM (titrated, usually from 57.5 µM), without a hit: top-dose inhibition | AID 504636 | actives 47% (n = 1,100) | shares compounds with Tb PFK inh-1 | Tb PFK enzyme, ATP depletion, Kinase-Glo Plus luminescence; calls by dose curve; also: potency is read from the fitted curve at half-maximal effect; nearly all actives have a fitted effect of over 60% in size
Tb PFK inh-2 – validation of T. brucei phosphofructokinase inhibitors; shares compounds with Tb PFK inh-1; purified T. brucei PFK, ADP-Glo luminescence, 45 min; Potency, µM (doses to about 57.5 µM), for inactives: top-dose activity change, negative = inhibition, most hits filed as inhibitors; actives 41% (n = 1,100); AID 504637;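 also: potency is read from the fitted curve at half-maximal effect; plate controls were full PFK enzyme control for no effect and no enzyme control for full effect; nearly all actives have a fitted effect of over 60% in size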
* hit, by the source's call; ? = inconclusive; · = no result shown; [ ] = dose if it differs, or a comment. Hits are enriched below; roughly 0.69% of the tested compounds scored in any of these assays. Unless noted, calls follow the shape of the dose curve; as a rule, active = well fitted curve in the direction sought with a large enough effect; inconclusive = small, poorly fitted or top-dose-only effect, or another doubt; inactive = no such curve, though single readings can be large; an effect the other way counts as inactive or inconclusive.

SMILES	IL2 activator	TCR activator	PKM2 activator	A-T KAP1 phos	Tb PFK inh-1	a7 integrin act	Tb PFK KinaseGlo	Tb PFK inh-2
O=c1c2ccccc2nc(SCC2CCCCO2)n1-c1ccccc1 (stereo unspecified)	-1	5%[46.1 µM]	-5%	10%	5%	-16%	·	·
CCCCCn1c(=O)c(C(=O)Nc2nc3ccccc3[nH]2)c(O)c2ccccc21	-2	-21%	-9%	-7%	1%	-4%	·	·
O=C(CSC1=NS(=O)(=O)c2ccccc2N1)c1ccccc1	0	-2%	·	-5%	?	12%	21µM*	?
COC(=O)C1=C(c2c(C)noc2C)C[C@@H]2CC[C@H]1N2C(=O)NCc1ccco1	2	2%	·	21%	-1%	4%	·	·
NC(=O)c1cccn1Cc1cccc(Cl)c1	-2	-6%	-12%	0%	?	0%	?	?
COc1ccc(C(=O)CSc2nnc(CNc3ccc(F)cc3)o2)cc1	-1	-1%	3%	1%	17µM*	-6%	12µM*	24µM*
O=C(OCC(=O)N1CCN(c2cccc(Cl)c2)CC1)c1ccco1	0	0%	·	13%	21µM*	9%	24µM*	?
O=C(NCC1=C(c2cccc3ccccc23)C[C@@H]2CC[C@H]1N2Cc1ccco1)c1cccs1	-3	·	·	·	·	-55%	·	·
COc1ccc(C(=O)Cn2c(NCCCl)nc3ccccc32)cc1	0	0%	-1%[11.5 µM]	15%	1%	-45%	·	·
CC(C)C[C@@H]1COc2cc(N3CCN(C)CC3)ccc2S(=O)(=O)N1	0	·	·	·	·	·	·	·
COc1cc(Br)c(Br)cc1N	0	10%	0%	4%	?	-1%	21µM*	?
ClC(Cl)(c1nnnn1-c1ccccc1)c1nnnn1-c1ccccc1	-1	1%[46.1 µM]	-1%	2%	11µM*	-56%	3.4µM*	11µM*
C=C(C)C(=O)Nc1ccc2c(c1)OCCOCCOCCO2	3	-5%	0%	28%	11µM*	-9%	0.54µM*	0.67µM*
Cc1[nH]nc2ccc(-c3cncc(OC[C@@H](N)Cc4c[nH]c5ccccc45)c3)cc12	0	-1%	·	·	·	-45%	·	·
COc1cc(CNC(=O)CCCC/C=C/C(C)C)ccc1O	0	3%	·	15%	?	·	·	·
NC(Cc1ccccc1Cl)c1nn[nH]n1 (stereo unspecified)	-4	·	·	·	·	-6%	·	·
CCc1nn(CC(=O)N2CCC3(CC2)OCCO3)c(=O)c2cccn12	-1	0%	·	3%	1%	-6%	·	·
O=[N+]([O-])c1ccccc1CNc1ccc(F)c(Cl)c1	-3	-2%[46.1 µM]	-2%	7%	?	-15%	21µM*	?
Cc1c(Br)c(O)c(Br)c2sc(=O)oc12	-3	1%	7%	5%	?	-13%	14%	-28%
CCn1c(O)c(C=NCCN2CCOCC2)c(=O)[nH]c1=S	2	-18%	5%	1%	0%	4%	·	·
NC(=S)c1cn(C2OC(CO)C(O)C2O)c2ncnc(N)c12 (stereo unspecified)	-1	-2%	-1%	1%	?	?	?	-14%

Bioassay records as filed in PubChem BioAssay.
